This note sets out measurements from PubChem BioAssay.

Activity calls are given as the source filed them.

Assay [1] can be described thus: small molecules captured by biotinylated probe aFSTL3 – biochemical, small-molecule microarray, fluorescence 635/667, stem cell growth factor project, primary screen (AID 1064).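 Note: measures binding of the biotinylated anti-FSTL3 antibody to printed compounds.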 Particulars: higher = more signal.
The nature of assay [2]: binders from COS7 lysate, DM2A8 probe, primary screen, torsin A project, cell lysate, small-molecule microarray, fluorescence 635/667 (AID 1065). Particulars: higher = more signal, COS7 lysate expressing mutant human TOR1A.
Assay [3] in a line: small molecules captured by biotinylated probe aFGF2 – biochemical, small-molecule microarray, fluorescence 635/667, stem cell growth factor project, primary screen (AID 1067).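 Note: measures binding of biotinylated aFGF2 protein to printed compounds on slides; z-score merges feature fluorescence and signal-to-noise across triplicate slides.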 As to conditions: higher = more signal.
Assay [4] in a line: small molecules captured by biotinylated probe aFGF10 – biochemical, small-molecule microarray, fluorescence 635/667, stem cell growth factor project, primary screen (AID 1071).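 Note: score merges 667 nm spot intensity and signal to noise from triplicate slides.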 As to conditions: higher = more signal.
In assay [5] the target is Neurogenic locus notch homolog protein 2 (Homo sapiens) (UniProt Q04721). Briefly: small molecules binding Notch2 protein – biochemical, small-molecule microarray, 635 nm fluorescence, stem cell growth factors, primary screen (AID 1073). Particulars: higher = more signal.
Chain of Neurogenic locus notch homolog protein 2 (Homo sapiens) (Q04721 whole entry, looked up, canonical isoform): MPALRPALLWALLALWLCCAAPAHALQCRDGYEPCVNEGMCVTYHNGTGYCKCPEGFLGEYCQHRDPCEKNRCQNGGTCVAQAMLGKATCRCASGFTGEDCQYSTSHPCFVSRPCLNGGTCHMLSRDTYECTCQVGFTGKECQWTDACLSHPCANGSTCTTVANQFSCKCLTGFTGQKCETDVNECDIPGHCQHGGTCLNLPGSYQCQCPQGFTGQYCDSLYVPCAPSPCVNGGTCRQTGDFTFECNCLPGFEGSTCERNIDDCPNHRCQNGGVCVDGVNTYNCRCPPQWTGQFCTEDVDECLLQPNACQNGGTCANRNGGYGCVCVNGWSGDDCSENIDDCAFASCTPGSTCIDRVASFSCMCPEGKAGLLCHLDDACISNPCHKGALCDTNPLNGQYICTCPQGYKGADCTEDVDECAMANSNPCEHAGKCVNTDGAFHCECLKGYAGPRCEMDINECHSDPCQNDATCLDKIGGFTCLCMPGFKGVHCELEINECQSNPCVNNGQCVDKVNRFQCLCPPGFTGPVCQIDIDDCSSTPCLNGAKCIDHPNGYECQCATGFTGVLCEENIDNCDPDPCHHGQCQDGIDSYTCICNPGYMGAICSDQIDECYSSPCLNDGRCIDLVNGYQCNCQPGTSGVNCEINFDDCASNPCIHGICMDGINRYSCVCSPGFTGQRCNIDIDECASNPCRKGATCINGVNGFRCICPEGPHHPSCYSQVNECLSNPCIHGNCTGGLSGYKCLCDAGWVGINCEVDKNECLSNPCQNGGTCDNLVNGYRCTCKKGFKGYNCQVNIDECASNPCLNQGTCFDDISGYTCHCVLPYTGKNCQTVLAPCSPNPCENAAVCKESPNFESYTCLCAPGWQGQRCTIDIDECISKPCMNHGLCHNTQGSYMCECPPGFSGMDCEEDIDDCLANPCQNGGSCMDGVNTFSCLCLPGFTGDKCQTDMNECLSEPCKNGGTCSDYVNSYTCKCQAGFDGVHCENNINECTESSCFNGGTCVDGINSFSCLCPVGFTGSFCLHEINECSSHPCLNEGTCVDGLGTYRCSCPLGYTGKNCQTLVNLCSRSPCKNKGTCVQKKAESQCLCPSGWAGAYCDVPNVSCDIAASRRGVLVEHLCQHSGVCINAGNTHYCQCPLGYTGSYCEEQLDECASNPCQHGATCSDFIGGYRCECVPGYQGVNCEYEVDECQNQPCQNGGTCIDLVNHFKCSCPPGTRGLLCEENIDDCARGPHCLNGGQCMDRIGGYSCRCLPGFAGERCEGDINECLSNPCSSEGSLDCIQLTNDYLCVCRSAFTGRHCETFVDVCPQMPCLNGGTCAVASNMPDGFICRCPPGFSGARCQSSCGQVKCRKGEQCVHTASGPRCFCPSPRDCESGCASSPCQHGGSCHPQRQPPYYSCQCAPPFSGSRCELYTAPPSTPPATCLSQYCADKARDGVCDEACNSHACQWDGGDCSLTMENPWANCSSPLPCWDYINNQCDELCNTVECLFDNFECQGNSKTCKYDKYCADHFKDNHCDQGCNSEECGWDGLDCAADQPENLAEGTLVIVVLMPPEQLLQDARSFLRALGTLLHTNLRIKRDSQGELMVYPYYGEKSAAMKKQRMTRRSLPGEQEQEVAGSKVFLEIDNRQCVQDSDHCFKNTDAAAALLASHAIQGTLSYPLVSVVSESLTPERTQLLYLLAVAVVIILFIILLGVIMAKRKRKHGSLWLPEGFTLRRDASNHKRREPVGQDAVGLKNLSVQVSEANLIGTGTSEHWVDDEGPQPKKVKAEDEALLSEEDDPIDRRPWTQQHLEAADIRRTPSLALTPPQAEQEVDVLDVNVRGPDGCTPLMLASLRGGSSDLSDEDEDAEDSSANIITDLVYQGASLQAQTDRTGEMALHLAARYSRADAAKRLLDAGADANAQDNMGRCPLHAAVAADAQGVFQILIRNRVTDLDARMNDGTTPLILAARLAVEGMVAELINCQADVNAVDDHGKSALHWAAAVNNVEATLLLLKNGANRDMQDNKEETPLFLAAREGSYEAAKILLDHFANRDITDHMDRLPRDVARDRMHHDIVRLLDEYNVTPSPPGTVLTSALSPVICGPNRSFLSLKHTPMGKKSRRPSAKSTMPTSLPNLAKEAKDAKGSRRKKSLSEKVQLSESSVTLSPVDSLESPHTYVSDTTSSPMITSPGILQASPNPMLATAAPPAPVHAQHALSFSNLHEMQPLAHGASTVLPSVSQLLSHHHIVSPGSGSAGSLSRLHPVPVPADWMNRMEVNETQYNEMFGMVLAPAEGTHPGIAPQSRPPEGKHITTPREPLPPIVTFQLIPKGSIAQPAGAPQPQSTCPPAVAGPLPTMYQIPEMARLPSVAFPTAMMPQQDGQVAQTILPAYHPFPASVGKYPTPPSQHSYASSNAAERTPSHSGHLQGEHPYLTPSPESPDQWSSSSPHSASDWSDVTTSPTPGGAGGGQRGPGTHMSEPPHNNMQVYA
The target of assay [6] is Pro-neuregulin-1, membrane-bound isoform (Homo sapiens) (UniProt Q02297). Put plainly: small molecules binding neuregulin-1 protein – biochemical, small-molecule microarray, fluorescence 635/667, psychiatric disease protein project, primary screen (AID 1075).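 Note: score combines 667 nm spot fluorescence with signal to noise.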 Particulars: NRG1 binding, 635 nm fluorescence, higher = more signal.
Chain of Pro-neuregulin-1, membrane-bound isoform (Homo sapiens) (Q02297 whole entry, looked up, the tested form may be a part, canonical isoform): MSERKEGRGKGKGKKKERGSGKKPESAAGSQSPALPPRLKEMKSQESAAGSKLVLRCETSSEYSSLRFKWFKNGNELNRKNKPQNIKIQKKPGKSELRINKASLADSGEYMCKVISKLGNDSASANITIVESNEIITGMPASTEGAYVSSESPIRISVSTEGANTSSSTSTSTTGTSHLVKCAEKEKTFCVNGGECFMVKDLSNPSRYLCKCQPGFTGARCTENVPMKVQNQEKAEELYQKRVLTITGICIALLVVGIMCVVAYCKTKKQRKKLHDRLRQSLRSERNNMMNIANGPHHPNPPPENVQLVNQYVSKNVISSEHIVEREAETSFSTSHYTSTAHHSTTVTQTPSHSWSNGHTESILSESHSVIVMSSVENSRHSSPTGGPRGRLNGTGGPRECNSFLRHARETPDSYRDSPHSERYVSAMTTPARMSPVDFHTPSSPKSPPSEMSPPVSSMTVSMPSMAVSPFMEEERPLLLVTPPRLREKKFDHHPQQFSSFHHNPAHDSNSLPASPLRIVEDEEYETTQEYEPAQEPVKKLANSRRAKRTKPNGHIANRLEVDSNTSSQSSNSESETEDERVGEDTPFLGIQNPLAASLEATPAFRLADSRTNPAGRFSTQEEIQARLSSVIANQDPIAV
Assay [7] deals with Neuregulin-1 EGF-like domain. Briefly: small molecules binding NRG1 EGF domain – biochemical, small-molecule microarray, 635 nm fluorescence, primary screen (AID 1081).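 Note: binding of the protein to compounds printed on small-molecule microarray slides.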 Particulars: higher = more signal.
Assay [8] is described as follows: FRG1 expression reporter modulators in myotubes – cell-based, C2C12 myotubes, firefly/Renilla luciferase, luminescence, FRG1 inhibition for FSHD, primary screen (AID 1084). Particulars: FRG1 promoter luciferase, higher = more signal, called active from +8 up or from −8 down.
Assay [9] is described as follows: small molecules captured by biotinylated probe aFST – biochemical, small-molecule microarray, fluorescence 635/667, stem cell growth factor project, primary screen (AID 1086).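 Note: score merges 667 nm fluorescence with signal-to-noise of each printed compound spot.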 Particulars: higher = more signal.
Assay [10] is described as follows: binders of probe aHhip on microarray, primary screen, stem cell growth factor project, biochemical, small-molecule microarray, fluorescence 635/667 (AID 1087).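 Note: score merges spot fluorescence at 667nm with spot signal to noise ratio.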 As to conditions: higher = more signal.
The test system of assay [11] is PRMT1 (protein arginine N-methyltransferase 1). Put plainly: small molecules binding arginine methyltransferase PRMT1 – biochemical, small-molecule microarray, 635 nm fluorescence, primary screen (AID 1088).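 Note: binding of Prmt1 protein to compounds spotted on small-molecule microarray slides.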 As to conditions: higher = more signal.
Assay [12] in a line: growth effects on S. cerevisiae YJM789 – YJM789 clinical isolate, OD600, 24 h, basal, primary screen (AID 1089).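 Note: growth of clinical yeast isolate S. cerevisiae YJM 789 seeded 1000 cells per well; test concentration not given here.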 As to conditions: higher = more signal, called active from +8 up or from −8 down.
The nature of assay [13]: S. pombe growth modifiers, basal conditions – strain 972, OD600, 24 h, no modulator, primary screen (AID 1090).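 Note: basal condition with compound alone and no growth modifier present; test concentration not given here.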 As to conditions: S. pombe 972 growth, higher = more signal, called active from +8 up or from −8 down.
The nature of assay [14]: budding yeast growth modifiers under rapamycin – strain BY4716, OD600, 96 h, primary screen (AID 1091). Note: test concentration not given here. Particulars: S. cerevisiae BY4716 + rapamycin, higher = more signal, called active from +8 up or from −8 down.
Assay [15] deals with Torsin-1A-interacting protein 2 (Homo sapiens) (UniProt Q8NFQ8). Put plainly: small molecules binding lysate-expressed LULL1 – cell lysate, human LULL1 lysate, 635/667 nm fluorescence, primary screen (AID 1092).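 Note: probe is lysate of COS7 cells overexpressing human LULL1; score merges per-feature 667 nm fluorescence with signal-to-noise.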 Particulars: small-molecule microarray, hLULL1 lysate binding, 635 nm fluorescence; higher = more signal.
Chain of Torsin-1A-interacting protein 2 (Homo sapiens) (Q8NFQ8 whole entry, looked up): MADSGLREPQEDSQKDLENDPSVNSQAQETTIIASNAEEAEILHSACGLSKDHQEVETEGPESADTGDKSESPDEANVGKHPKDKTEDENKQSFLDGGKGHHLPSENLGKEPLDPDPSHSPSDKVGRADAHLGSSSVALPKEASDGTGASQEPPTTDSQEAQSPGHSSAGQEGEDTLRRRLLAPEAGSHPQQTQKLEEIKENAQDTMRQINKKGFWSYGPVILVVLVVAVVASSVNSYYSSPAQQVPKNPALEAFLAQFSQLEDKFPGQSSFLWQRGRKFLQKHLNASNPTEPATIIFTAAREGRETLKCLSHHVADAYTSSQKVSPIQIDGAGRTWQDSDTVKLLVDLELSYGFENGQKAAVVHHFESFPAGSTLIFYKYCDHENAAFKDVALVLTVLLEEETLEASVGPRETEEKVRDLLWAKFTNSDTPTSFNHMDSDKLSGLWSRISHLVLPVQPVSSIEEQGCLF
A short description of assay [16]: optical density change of DRC41 E. coli – strain DRC41, OD650, 24 h, E. coli filamentation project, primary screen (AID 1093).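 Note: MC1000 strain lacking acrAB efflux and sulA so SOS filamentation is blocked; test concentration not given here.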 Particulars: E. coli DRC41 growth, higher = more signal, called active from +8 up or from −8 down.
A short description of assay [17]: probe aLefty2 binding to arrayed compounds – biochemical, biotinylated probe, 635/667 nm fluorescence, primary screen (AID 1094).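 Note: score merges spot fluorescence near 667 nm with spot signal-to-noise ratio.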 As to conditions: small-molecule microarray, higher = more signal.
In assay [18] the test system is Noggin (protein binding on small-molecule microarray). Put plainly: small molecules binding Noggin protein – biochemical, 635/667 nm fluorescence, primary screen (AID 1095).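 Note: score merges 667 nm feature fluorescence with signal to noise over triplicate slides.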 Particulars: 635 nm fluorescence, higher = more signal.
The target in assay [19] is Neurogenic locus notch homolog protein 3 (Homo sapiens) (UniProt Q9UM47). Put plainly: small molecules binding NOTCH3 protein – biochemical, 635/667 nm fluorescence, primary screen (AID 1096). Particulars: small-molecule microarray, 635 nm fluorescence, higher = more signal.
Assay [20] can be described thus: probe aEGFR binding to arrayed compounds – biochemical, biotinylated probe, 635/667 nm fluorescence, primary screen (AID 1097).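 Note: probe is a biotinylated anti-EGFR antibody binding compounds printed on slides; score combines fluorescence near 667 nm and signal to noise of each spot.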 As to conditions: small-molecule microarray, higher = more signal.

`COc1ccc(C(O)C2C=CC3C(=O)N(c4ccccc4)C(=O)C3N2Nc2ccccc2)c2ccccc12` (stereo not given): the composite z-score in assay [1] is 0.782; in assay [2] it was -0.141; in assay [3] it was -0.0201; in assay [4], 0.354; in assay [5] it was 0.945; in assay [6], 0.724. The composite z-score in assay [7] was 1.04; in assay [9], 0.563; in [10], -0.163; in [11] it was 0.802; in assay [15] it was 2.23; in assay [17], 0.189. Further, the composite z-score in assay [18] was -0.659; in assay [19], 0.459; in assay [20], -0.0949. Further, the z-score in assay [8] is -0.0953 (inactive); in assay [12] it was -1.41 (inactive); in assay [13], 1.81 (inactive); in [14], -0.0303 (inactive); in assay [16], -0.807 (inactive).

In the case of `C=CCCN(CC#C[C@H]1Oc2ccccc2S(=O)(=O)N2CCC[C@@H]12)S(=O)(=O)c1ccc(C)cc1`, the composite z-score in [1] is -0.141; in [2] it was -0.0385; in [3], -0.0717; in [4] it was 0.61; in assay [5] it was -0.271; in assay [6] it was 0.353. Moreover, the composite z-score in [7] was 0.476; in [9] it was 0.0279; in assay [10], 0.0373; in [11] it was 0.514; in [15], 0.974; in assay [17], -0.139. Besides, the composite z-score in assay [18] is 0.264; in assay [19] it was 0.18; in assay [20], -0.145. Also, the z-score in assay [8] was -4.31 (inactive); in assay [12], 1.15 (inactive); in assay [13], -1.7 (inactive); in assay [14], 0.965 (inactive); in [16], -1.59 (inactive).

Consider `C=CC[C@@]1(C(=O)NCc2ccccc2)N=C(c2ccc(OCCCO)cc2)O[C@@H]1c1ccccc1CN=[N+]=[N-]`, for which the composite z-score was 0.351 in [1]; -0.651 in assay [2]; 0.153 in [3]; 0.799 in assay [4]; 1.54 in assay [5]; 1.57 in [6]. The composite z-score in assay [7] was 1.2; in [9] it was 1.44; in [10], -0.0237; in [11], 0.985; in [15] it was 3.17; in assay [17] it was 0.418. In addition, the composite z-score in assay [18] is 0.0824; in [19], 0.901; in [20], 0.0149. Further, the z-score was -2.56 (inactive) in [8]; 0.371 (inactive) in [12]; 1.68 (inactive) in [13]; 4.84 (inactive) in [14]; -0.759 (inactive) in assay [16].

On to `C=C(CCCC)/C(=C/C[C@H](OC(C)=O)c1ccc(CO)o1)c1cc(C(=O)OC)ccc1OC`, for which the composite z-score is -0.509 in assay [1]; -0.296 in assay [2]; -0.0333 in [3]; 0.525 in assay [4]; -0.0467 in assay [5]; 0.714 in assay [6]. Further, the composite z-score is 0.888 in [7]; 0.439 in assay [9]; -0.0618 in assay [10]; 1.56 in assay [11]; 1.8 in assay [15]; -0.0371 in assay [17]. In addition, the composite z-score was 1.8 in assay [18], 1.09 in [19] and -0.125 in assay [20]. In addition, the z-score was -0.313 (inactive) in assay [8]; 1.02 (inactive) in [12]; -1.01 (inactive) in assay [13]; -0.194 (inactive) in assay [14]; 1.05 (inactive) in [16].

As for `CC(C)N1C(=O)c2ccccc2[C@](C)(C(=O)NC2CC2)[C@@H]1c1ccc(CO)cc1`, the composite z-score in assay [1] was -0.181; in assay [2], 0.007; in assay [3], -0.129; in assay [4], -0.0282; in [5], 0.38; in assay [6], 0.602. The composite z-score in [7] is 1.21; in [9] it was 0.048; in assay [10], 0.0246; in [11], 1.49; in [15] it was 2.66; in assay [17] it was -0.14. For the same compound, the composite z-score in [18] was 0.614; in assay [19], 0.764; in assay [20], -0.081. Moreover, the z-score is -0.0117 (inactive) in assay [8]; -0.0975 (inactive) in assay [12]; 0.193 (inactive) in assay [13]; -0.699 (inactive) in assay [14]; 0.738 (inactive) in assay [16].
